Source: the supplement of paper PMC11417369
In all, about 25,000 sequences were measured (“ln(normalized median fluorescence intensity)”: median about 9.7, highest 2% from about 11 on). The full list was thinned out, with the highest values kept by preference.

Each sequence was assayed on PfAP2-HC AP2 domain (GST-tagged) (assay: gcPBM binding intensity (ln(normalized median fluorescence intensity)); higher = stronger DNA binding).
Summary of the method: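 DNA-binding domains from P. falciparum, fused to GST and produced in E. coli, were put on an Agilent 4 × 180k double-stranded probe array for 1 h in 1× PBS holding 1% milk, 0.2 mg/ml BSA, 0.5% salmon testes DNA and 0.03% Triton X-100. Probes were primer-extended, 36 bp long and drawn from intergenic genomic regions, with negative controls included. After Alexa488 anti-GST antibody detection and a 488 nm scan, binding intensity was set as the highest Masliner-normalised natural-log median intensity across replicate spots of either probe orientation.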
In the case of “TAACATATTATATATACATGCATACGTGAACTAATC [TGCATGCA_site888]”, the “gcPBM binding intensity (ln)” value is reported as 9.72.
In the case of “AAGGAATAATATAAAACACACACATAAATATAAATA [CACACA_site9115]”, the “gcPBM binding intensity (ln)” value is reported as 11.4.
“AGGAAGGAAATAAATCAACACACATATATTATATAT [CACACA_site8678]” was tested, and the “gcPBM binding intensity (ln)” value was 9.87.
For “ATATTAAAGATATATACACACATATTTATAAATATA [CACACA_site7127]”, the “gcPBM binding intensity (ln)” value was 9.78.
“AATGGCAAAATAGGCACACACACATATACAGATATA [CACACA_site4726]” was tested, and the “gcPBM binding intensity (ln)” value was 10.6.
In the case of “TATATATACATATACACACACACACCGATATATATA [CACACA_site8706]”, the “gcPBM binding intensity (ln)” value is reported as 10.5.
In the case of “AACAAAATAAGACACACACACAAATGTACCTATATA [CACACA_site7189]”, the “gcPBM binding intensity (ln)” value is reported as 10.4.
For “CACTAAAATAAACACACACACACACCGATATATATA [CACACA_site9379]”, the “gcPBM binding intensity (ln)” value was 10.8.
With “TATCTCATAGTATACACACACACACGCGCACATATA [CACACA_site6917]” the “gcPBM binding intensity (ln)” value was 10.5.
“TTATGTAAAAAAAAAAAAAAAAAAAAAAAAAAAAAA [CACACA_negctrl_site984]” was tested, and the “gcPBM binding intensity (ln)” value was 9.05.
“AAAAAAAACGGACACACACACATACCCATACATACA [CACACA_site5574]” was tested, and the “gcPBM binding intensity (ln)” value was 10.5.
With “AAACAACATGGACACGCACACACAAAAAAAGCATGC [CACACA_site73]” the “gcPBM binding intensity (ln)” value was 10.7.
In the case of “CATACATACAGACACACACACATATTTATATTTATA [CACACA_site6172]”, the “gcPBM binding intensity (ln)” value is reported as 11.3.
“TTTTCTTGACCTATTATTCTTCTCATAGTATAATAT [GTGCAC_negctrl_site641]” was tested, and the “gcPBM binding intensity (ln)” value was 9.62.
“AAAAAAAAAAAAAAAAAAAAAAAAAAAATACGAAAG [GTGCAC_negctrl_site729]” was tested, and the “gcPBM binding intensity (ln)” value was 9.46.
For “CAAAAAAATGTGAAGGCATGCAAATATGTAAAATAA [TGCATGCA_site921]”, the “gcPBM binding intensity (ln)” value was 10.9.
In the case of “TATAAAAGGAAACACACACACATATATATATATATA [CACACA_site939]”, the “gcPBM binding intensity (ln)” value is reported as 10.5.
With “TAATAAATAAATGACACACACACACGCAAAAAAAAA [CACACA_site7275]” the “gcPBM binding intensity (ln)” value was 10.6.
ATATATATTATGTGTGTGCACTTTTGTTATTATTAT was tested, and the “gcPBM binding intensity (ln)” value was 10.2.
With “TAAAAAAAAAAAAAAACACACATATAAATATTTATA [CACACA_site6702]” the “gcPBM binding intensity (ln)” value was 9.61.
“TTATAACTTTTCACAAGTACATATATATATGTATAA [XGTACX_site2306]” was tested, and the “gcPBM binding intensity (ln)” value was 9.53.
With “ATAGACAGCGCACAAACACACAAACACGCACGCACA [CACACA_site6349]” the “gcPBM binding intensity (ln)” value was 10.2.
In the case of “TCAATAAAAAAAAACGCACACACAAATATATTCCAT [CACACA_site1223]”, the “gcPBM binding intensity (ln)” value is reported as 11.
In the case of “AAAAAAAAAAAAGAAACACACACATATATATATATA [CACACA_site8525]”, the “gcPBM binding intensity (ln)” value is reported as 10.7.
In the case of “ATACATCAAGGACACACACACACACCCACACCCACA [CACACA_site8013]”, the “gcPBM binding intensity (ln)” value is reported as 11.1.
In the case of “AAATATTTATAGGTTTGTACTTATAAATAAAAAAAA [XGTACX_site7360]”, the “gcPBM binding intensity (ln)” value is reported as 9.5.
For “GTTATAGAAGCATTCACACACACACCGACATACACA [CACACA_site4914]”, the “gcPBM binding intensity (ln)” value was 10.3.
In the case of “GTATTCAAAAGTGAAACATGCAATAATATATATATA [TGCATGCA_site617]”, the “gcPBM binding intensity (ln)” value is reported as 9.63.
In the case of “TTTTTAAAATATTTAACACACAATTTTAATGCATAA [CACACA_site6036]”, the “gcPBM binding intensity (ln)” value is reported as 9.61.
“ATAGAATAAATTTTGTCATTTATTCCTTATATATAA [GTGCAC_negctrl_site227]” was tested, and the “gcPBM binding intensity (ln)” value was 9.56.
With “TCCTTATTACTTTTTTAAGTCGTAATGAAAGAAAAA [CACACA_negctrl_site1497]” the “gcPBM binding intensity (ln)” value was 9.15.
With “AATACATATAAAAGTACACACACACCCATATATATA [CACACA_site8220]” the “gcPBM binding intensity (ln)” value was 10.5.
“ATATTTATATATATATGTACATATGTGTGTTTTTAT [XGTACX_site3956]” was tested, and the “gcPBM binding intensity (ln)” value was 9.91.
With “AGCTGAAAAAAAAGCTTGCACACGTATTTGCTTTAT [CACACA_site1512]” the “gcPBM binding intensity (ln)” value was 9.81.
“CACAAACACCCAAACACACACACACCGACATACATA [CACACA_site4410]” was tested, and the “gcPBM binding intensity (ln)” value was 11.1.
For “CAAATACACGGACACACACACACAAAAAAAAAAAAA [CACACA_site6385]”, the “gcPBM binding intensity (ln)” value was 11.
“AAAAAACTTCACATATGTACTTAAAAAAAATTAAAA [XGTACX_site2368]” was tested, and the “gcPBM binding intensity (ln)” value was 9.43.
For “AAAACACGCGGACACACACACACACGCCCACATATA [CACACA_site7105]”, the “gcPBM binding intensity (ln)” value was 10.6.
For “CGTGGGAGCGGACACACACACACACCCATATATATA [CACACA_site4340]”, the “gcPBM binding intensity (ln)” value was 10.4.
With “CAAGCACACGGACACACACACACACGCGCACGCACA [CACACA_site6307]” the “gcPBM binding intensity (ln)” value was 11.3.
“TACACAAGAAAATTCACACACACACCGATATATATA [CACACA_site6008]” was tested, and the “gcPBM binding intensity (ln)” value was 10.7.
For “TAAGTATACTCATACACACACACACTAGAAAAAAAA [CACACA_site4397]”, the “gcPBM binding intensity (ln)” value was 10.4.
For “GAATTTCAACAAAGTAGTACATTTTATAGTAATTGG [XGTACX_site2319]”, the “gcPBM binding intensity (ln)” value was 9.48.
For “TATATAAACACGTACACACACATATCTGTATTTATA [CACACA_site5858]”, the “gcPBM binding intensity (ln)” value was 10.4.
With “AATATGTTTTGTTAGGTTGGTGTTGGTAGAATGTTT [CACACA_negctrl_site1563]” the “gcPBM binding intensity (ln)” value was 9.85.
In the case of “AAACTTGACAGACACACACACACATATATAAAAAAA [CACACA_site757]”, the “gcPBM binding intensity (ln)” value is reported as 10.4.
For “TTTTTTATTATTATGTGTACGAATATGTGCATATAA [XGTACX_site1364]”, the “gcPBM binding intensity (ln)” value was 9.65.
In the case of “TATAACATAAAACACACACACATACATACACAAAAA [CACACA_site1804]”, the “gcPBM binding intensity (ln)” value is reported as 11.
“AAAATACACGCATACACACACACACCCACCCATATA [CACACA_site639]” was tested, and the “gcPBM binding intensity (ln)” value was 11.5.
